Source: PMC5540273 (PLoS ONE, 2017)

Assays:
Conditions in all cases: concentration: 1 μM, replicates: in singlicate; n = 1
CDK8 = system: CDK8
CDK9 = system: CDK9
CDKL1 = system: CDKL1
CDKL2 = system: CDKL2
CDKL3 = system: CDKL3
CDKL5 = system: CDKL5
CHEK1 = system: CHEK1
CHEK2 = system: CHEK2
CIT = system: CIT
CLK1 = system: CLK1
CLK2 = system: CLK2
CLK3 = system: CLK3
CLK4 = system: CLK4
CSF1R-autoinhibited = system: CSF1R-autoinhibited
CSF1R = system: CSF1R
CSK = system: CSK
CSNK1A1L = system: CSNK1A1L
CSNK1A1 = system: CSNK1A1
CSNK1D = system: CSNK1D
CSNK1E = system: CSNK1E
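Note: KINOMEscan kinase panel screen.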

Row | Structure (SMILES) | %Inh (CDK8) | %Inh (CDK9) | %Inh (CDKL1) | %Inh (CDKL2) | %Inh (CDKL3) | %Inh (CDKL5) | %Inh (CHEK1) | %Inh (CHEK2) | %Inh (CIT) | %Inh (CLK1) | %Inh (CLK2) | %Inh (CLK3) | %Inh (CLK4) | %Inh (CSF1R-autoinhibited) | %Inh (CSF1R) | %Inh (CSK) | %Inh (CSNK1A1L) | %Inh (CSNK1A1) | %Inh (CSNK1D) | %Inh (CSNK1E)
1 | Cc1ccc(-c2ccc3occ(-c4ccc(S(C)=O)cc4)c3c2)nn1 (stereo not shown) | 0% | 0% | 35% | 0% | 13% | 0% | 0% | 11% | 0% | 0% | 0% | 0% | 70% | 13% | 0% | 1% | 0% | 0% | 0% | 0%
2 | Cl.N#CCc1ccc(Nc2nccc(Nc3ccc(Oc4ccccc4)cc3)n2)cc1 [GW639905] | 0% | 0% | 3% | 55% | 0% | 0% | 38% | 0% | 41% | 23% | 9% | 0% | 3% | 7% | 35% | 31% | 0% | 0% | 0% | 8%
3 | O=C(O)C(F)(F)F.O=c1[nH]ccc2nc(N[C@@H]3CCNC3)nc(Nc3cc(Cl)cc(Cl)c3)c12 [GSK2188764] | 0% | 34% | 37% | 24% | 0% | 0% | 100% | 85% | 67% | 82% | 95.9% | 34% | 82% | 0% | 69% | 18% | 56% | 94% | 79% | 91.3%
4 | CN(c1ccc2c(c1)nc(NCc1ccccc1)n2C)c1ccnc(Nc2ccc(CS(C)(=O)=O)cc2)n1.Cl [GW811603] | 79% | 15% | 20% | 0% | 16% | 9% | 0% | 0% | 55% | 31% | 0% | 43% | 0% | 80% | 100% | 14% | 0% | 36% | 0% | 18%
5 | O=C(Nc1n[nH]c2nc(-c3cccc(O)c3)ccc12)C1CC1 [SB-711805] | 0% | 0% | 30% | 80% | 0% | 9% | 0% | 25% | 21% | 20% | 20% | 16% | 0% | 0% | 0% | 100% | 6% | 0% | 11% | 34%
6 | O=C(Nc1n[nH]c2nc(-c3ccccc3O)ccc12)C1CC1 [SB-711880] | 0% | 0% | 42% | 98.5% | 17% | 0% | 3% | 0% | 0% | 66% | 16% | 0% | 11% | 16% | 0% | 0% | 76% | 25% | 0% | 0%
7 | CCOc1nccc(-c2c(-c3ccc(F)cc3)ncn2C2CCNCC2)n1 [SB-249175] | 25% | 1% | 1% | 0% | 17% | 7% | 0% | 16% | 10% | 0% | 0% | 11% | 100% | 31% | 28% | 0% | 45% | 97.4% | 95.3% | 99.4%
8 | COc1cccc(CC(=O)N2CCc3cc(-c4cn(C)c5ncnc(N)c45)ccc32)c1 [GSK2608899] | 96.6% | 12% | 1% | 4% | 0% | 0% | 0% | 0% | 5% | 29% | 0% | 13% | 0% | 0% | 96.9% | 14% | 8% | 0% | 39% | 77%
